{"source": "the antibiotic and cytotoxicity screens of Wong et al. (2023)", "note": "In all, about 39,000 compounds went through this assay and about 3,300 (8.5%) were called active. The entries come from a sample that favours actives as a whole."}
{"test_system": "HepG2", "experiment": "cytotoxicity call (relative viability < 0.9)", "conditions": "10 µM"}
{"smiles": "C[C@H](CO)N1C[C@H](C)[C@@H](CN(C)Cc2ccc(C(F)(F)F)cc2)Oc2ccc(NC(=O)CCCCCC(=O)Nc3ccccc3N)cc2C1=O", "cytotoxicity call": "inactive"}
{"smiles": "C[C@@H]1CN([C@H](C)CO)C(=O)c2cc(NC(=O)Nc3ccccc3)ccc2O[C@@H]1CN(C)Cc1ccc(C(=O)Nc2ccccc2N)cc1", "cytotoxicity call": "inactive"}
{"smiles": "Cc1ccc(S(=O)(=O)N(C)C[C@H]2Oc3ccc(NC(=O)Nc4ccc(C(F)(F)F)cc4)cc3CC(=O)N([C@@H](C)CO)C[C@H]2C)cc1", "cytotoxicity call": "active"}
{"smiles": "COc1cc(-c2cc(=O)c3c(s2)N(c2ccc(OC)c(OC)c2)[C@@H](c2ccc(O)c(OC)c2)CC3=O)ccc1O", "cytotoxicity call": "inactive"}
{"smiles": "Cn1ccnc1C(=O)N[C@@H]1CN(C(N)=O)[C@H]2CCCO[C@@H]12", "cytotoxicity call": "inactive"}
{"smiles": "C[C@H](CO)N1C[C@H](C)[C@H](CN(C)Cc2ccc(-c3ccccc3)cc2)Oc2ccc(NC(=O)Cc3ccccc3)cc2C1=O", "cytotoxicity call": "active"}
{"smiles": "Cc1ccc(S(=O)(=O)Nc2ccc3c(c2)C(=O)N([C@@H](C)CO)C[C@H](C)[C@H](CN(C)C(=O)C2CCCCC2)OCCCC[C@@H](C)O3)cc1", "cytotoxicity call": "inactive"}
{"smiles": "C[C@H]1CN([C@@H](C)CO)C(=O)Cc2cc(NC(=O)Cc3cn(C)c4ccccc34)ccc2O[C@@H]1CN(C)Cc1ccc(Cl)c(Cl)c1", "cytotoxicity call": "inactive"}
{"smiles": "COc1ccc(S(=O)(=O)N(C)C[C@@H]2Oc3c(NC(=O)Nc4c(C)noc4C)cccc3C(=O)N([C@H](C)CO)C[C@H]2C)cc1", "cytotoxicity call": "inactive"}
{"smiles": "C[N+](C)(C)CCCCCCNC(=O)[C@H]1C[C@H]2C(=O)N3CCC[C@H]3C(=O)N2[C@H]1c1cccc(OCCO)c1", "cytotoxicity call": "inactive"}
{"smiles": "COc1ccc(S(=O)(=O)Nc2ccc3c(c2)C(=O)N([C@@H](C)CO)C[C@@H](C)[C@@H](CN(C)Cc2ccc(Oc4ccccc4)cc2)O3)cc1", "cytotoxicity call": "active"}
{"smiles": "COC[C@@H](O)CNc1ncnc2c1CCNCC2", "cytotoxicity call": "inactive"}
{"smiles": "CC(C)NCC(O)COc1cccc2[nH]c3ccccc3c12", "note": "(configuration not stated)", "cytotoxicity call": "active"}
{"smiles": "COc1ccc(CN(C)C[C@H]2OCCCC[C@@H](C)Oc3ccc(NC(=O)Nc4ccccc4)cc3C(=O)N([C@H](C)CO)C[C@@H]2C)cc1", "cytotoxicity call": "inactive"}
{"smiles": "COc1ccc(S(=O)(=O)N(C)C[C@H]2OCCCC[C@@H](C)Oc3ccc(NC(=O)Nc4ccc(F)cc4)cc3C(=O)N([C@@H](C)CO)C[C@@H]2C)cc1", "cytotoxicity call": "inactive"}
{"smiles": "C[C@H](CO)N1C[C@H](C)[C@H](CN(C)Cc2ccc(-c3ccccc3)cc2)Oc2ccc(NS(=O)(=O)c3ccc(F)cc3)cc2C1=O", "cytotoxicity call": "inactive"}
{"smiles": "CCSC(=O)NC1CCCCC1", "cytotoxicity call": "inactive"}
{"smiles": "C[C@@H]1CN([C@@H](C)CO)C(=O)c2cccc(NS(=O)(=O)c3cn(C)cn3)c2O[C@@H]1CN(C)Cc1ccccc1", "cytotoxicity call": "inactive"}
{"smiles": "CN1C(=O)c2cc(NC(=O)c3ccc(C(F)(F)F)cc3)ccc2OC[C@H]2O[C@H](CC(=O)NC3Cc4ccccc4C3)CC[C@@H]21", "cytotoxicity call": "inactive"}
{"smiles": "C[C@H](CO)N1C[C@H](C)[C@H](CN(C)C(=O)NC2CCCCC2)OCCCC[C@H](C)Oc2ccc(NC(=O)Nc3ccccc3)cc2C1=O", "cytotoxicity call": "inactive"}
{"smiles": "C[C@]12C(=O)N(CCC(=O)O)C(=O)[C@H]1[C@@H]1C=C[C@@H]2C1", "cytotoxicity call": "inactive"}
{"smiles": "C[C@@H]1CCCCO[C@H](CN(C)Cc2ccncc2)[C@@H](C)CN([C@H](C)CO)C(=O)c2cc(NC(=O)C3CCCCC3)ccc2O1", "cytotoxicity call": "inactive"}
{"smiles": "C[C@@H]1CCCCO[C@H](CN(C)Cc2ccc(C(F)(F)F)cc2)[C@@H](C)CN([C@H](C)CO)C(=O)c2cc(NS(=O)(=O)c3cn(C)cn3)ccc2O1", "cytotoxicity call": "inactive"}
{"smiles": "COc1ccc(NC(=O)Nc2ccc3c(c2)CC(=O)N([C@H](C)CO)C[C@H](C)[C@H](CN(C)CC2CCCCC2)O3)cc1", "cytotoxicity call": "inactive"}
{"smiles": "CC(C)CNc1nc(=O)cn[nH]1", "cytotoxicity call": "active"}
{"smiles": "CO[C@@H]1[C@@H](O[C@@H]2O[C@H](C)[C@@H](O[C@H]3C[C@@](C)(O)[C@@H](OC(=O)CC(C)C)[C@H](C)O3)[C@H](N(C)C)[C@H]2O)[C@@H](CC=O)C[C@@H](C)[C@@H](O)/C=C\\C=C/C[C@@H](C)OC(=O)C[C@H]1OC(C)=O", "cytotoxicity call": "inactive"}
{"smiles": "C[C@@H]1CCCCO[C@H](CN(C)C(=O)Nc2ccc(C(F)(F)F)cc2)[C@H](C)CN([C@H](C)CO)C(=O)c2cc(NS(=O)(=O)c3cn(C)cn3)ccc2O1", "cytotoxicity call": "inactive"}
{"smiles": "CC(C)(c1cc(Br)c(O)c(Br)c1)c1cc(Br)c(O)c(Br)c1", "cytotoxicity call": "inactive"}
{"smiles": "C[C@H](CO)N1C[C@H](C)[C@@H](CN(C)S(=O)(=O)c2cn(C)cn2)Oc2ccc(NC(=O)C3CC3)cc2CC1=O", "cytotoxicity call": "inactive"}
{"smiles": "C[C@H]1CN([C@@H](C)CO)C(=O)Cc2cc(NC(=O)Cn3cnnn3)ccc2O[C@H]1CN(C)CC1CC1", "cytotoxicity call": "inactive"}
{"smiles": "C[C@@H]1CCCCO[C@@H](CN(C)Cc2ccc(C(=O)O)cc2)[C@H](C)CN([C@H](C)CO)C(=O)c2cc(NC(=O)Nc3ccccc3)ccc2O1", "cytotoxicity call": "inactive"}
{"smiles": "C[C@@H]1CN([C@@H](C)CO)C(=O)c2cc(NC(=O)c3ccccc3)ccc2O[C@@H](C)CCCCO[C@H]1CN(C)S(=O)(=O)c1ccc(Cl)cc1", "cytotoxicity call": "active"}
{"smiles": "NC[C@@H](O)c1ccsc1", "cytotoxicity call": "inactive"}
{"smiles": "C[C@@H]1CCCCO[C@@H](CN(C)Cc2ccc3c(c2)OCO3)[C@@H](C)CN([C@@H](C)CO)C(=O)c2cc(NS(=O)(=O)c3ccc(Cl)cc3)ccc2O1", "cytotoxicity call": "active"}
{"smiles": "C[C@@H]1CN([C@H](C)CO)C(=O)c2cc(NC(=O)Nc3ccc(F)cc3)ccc2O[C@@H](C)CCCCO[C@@H]1CN(C)Cc1ccc(Cl)c(Cl)c1", "cytotoxicity call": "inactive"}
{"smiles": "C[C@@H]1CN([C@@H](C)CO)C(=O)c2cc(NC(=O)Nc3ccccc3)ccc2O[C@@H](C)CCCCO[C@H]1CN(C)Cc1ccc(C(F)(F)F)cc1", "cytotoxicity call": "inactive"}
{"smiles": "CN(C)CCCOc1nn(Cc2ccccc2)c2ccccc12.Cl", "cytotoxicity call": "active"}
{"smiles": "C[C@@H](O)C#Cc1ccc2c(c1)O[C@@H](CN(C)C(=O)c1ccncc1)[C@@H](C)CN([C@@H](C)CO)S2(=O)=O", "cytotoxicity call": "inactive"}
{"smiles": "C[C@@H]1CN([C@@H](C)CO)C(=O)Cc2cc(NS(=O)(=O)c3cn(C)cn3)ccc2O[C@H]1CN(C)C(=O)NC1CCCCC1", "cytotoxicity call": "inactive"}
{"smiles": "Cc1noc(C)c1S(=O)(=O)Nc1ccc2c(c1)C(=O)N([C@H](C)CO)C[C@H](C)[C@H](CN(C)C(=O)Nc1ccc(F)cc1)OCCCC[C@@H](C)O2", "cytotoxicity call": "inactive"}
{"smiles": "Cc1ccc(S(=O)(=O)N(C)C[C@@H]2Oc3ccc(NS(=O)(=O)c4cn(C)cn4)cc3CC(=O)N([C@H](C)CO)C[C@H]2C)cc1", "cytotoxicity call": "inactive"}
{"smiles": "COc1ccc([Si](C)(C)[C@H]2[C@H](CC(=O)N(CCO)Cc3ccccc3)O[C@@]3(C(=O)N(Cc4ccc(N5CCC5=O)cc4)c4ccccc43)[C@@H]2C)cc1", "cytotoxicity call": "inactive"}
{"smiles": "C[C@@H]1CN([C@@H](C)CO)C(=O)c2cccc(NC(=O)Nc3ccc(F)cc3)c2O[C@H]1CN(C)C(=O)Nc1ccc(C(F)(F)F)cc1", "cytotoxicity call": "inactive"}
{"smiles": "COc1ccc(S(=O)(=O)Nc2ccc3c(c2)C(=O)N([C@@H](C)CO)C[C@H](C)[C@@H](CN(C)C(=O)Nc2cccc4ccccc24)OCCCC[C@@H](C)O3)cc1", "cytotoxicity call": "inactive"}
{"smiles": "C[C@H](CO)N1C[C@H](C)[C@H](CN(C)Cc2ccc(F)cc2)Oc2cc(C#CCN(C)C)ccc2S1(=O)=O", "cytotoxicity call": "active"}
{"smiles": "COCC(=O)N(C)C[C@H]1Oc2cc(C#C[C@@H](C)O)ccc2S(=O)(=O)N([C@@H](C)CO)C[C@H]1C", "cytotoxicity call": "inactive"}
{"smiles": "O=C1O[C@H](c2ccccc2)[C@H](c2ccccc2)N2[C@H]1[C@@H](C(=O)O)[C@]1(C(=O)Nc3ccc(C#CC4=CCCCC4)cc31)[C@H]2C1CCCCC1", "cytotoxicity call": "active"}
{"smiles": "CCC[C@H](NC(=O)[C@@H]1[C@H]2CCC[C@H]2CN1C(=O)[C@@H](NC(=O)[C@@H](NC(=O)c1cnccn1)C1CCCCC1)C(C)(C)C)C(=O)C(=O)NC1CC1", "cytotoxicity call": "active"}
{"smiles": "Cc1nc(-c2ccccc2)cs1", "cytotoxicity call": "inactive"}
{"smiles": "C[C@H](CO)N1C[C@H](C)[C@H](CN(C)Cc2ccncc2)OCCCC[C@H](C)Oc2ccc(NC(=O)Nc3ccc(C(F)(F)F)cc3)cc2C1=O", "cytotoxicity call": "active"}
{"smiles": "O=C1CCOC[C@@H]2CCCN12", "cytotoxicity call": "inactive"}
{"smiles": "COC(=O)[C@H](Cc1ccccc1)N1CC2=C[C@@H]([C@@H](O)CCn3cc(C(=O)NO)nn3)n3c(=O)n(C)c(=O)n3[C@@H]2[C@@H](C2CC2)O1", "cytotoxicity call": "inactive"}
{"smiles": "Cc1noc(C)c1S(=O)(=O)Nc1ccc2c(c1)CC(=O)N([C@H](C)CO)C[C@@H](C)[C@H](CN(C)S(=O)(=O)c1ccc(F)cc1)O2", "cytotoxicity call": "inactive"}
{"smiles": "C[C@H]1CN([C@@H](C)CO)C(=O)c2cc(NC(=O)Nc3ccc(C(F)(F)F)cc3)ccc2O[C@@H]1CN(C)Cc1ccc2c(c1)OCO2", "cytotoxicity call": "active"}
{"smiles": "COc1ccc(-c2cc(=O)c3c(O)cc(O)cc3o2)cc1", "cytotoxicity call": "active"}
{"smiles": "C[C@H](CO)N1C[C@H](C)[C@H](CN(C)S(=O)(=O)c2cn(C)cn2)Oc2c(NC(=O)C3CCCCC3)cccc2C1=O", "cytotoxicity call": "inactive"}
{"smiles": "COCC#Cc1ccc([C@H]2[C@H]3CN(C(=O)CN4CCOCC4)CC(=O)N3[C@H]2CO)cc1", "cytotoxicity call": "inactive"}
{"smiles": "COc1ccc2c3c([nH]c2c1)[C@H](CO)N(C[C@]13CCN(CC1)Cc1cc(on1)-c1ccccc1)C(=O)Nc1ccc(cc1)F", "cytotoxicity call": "inactive"}
{"smiles": "O=C(C[C@@H]1C[C@@H]2c3cc(NC(=O)Nc4ccccc4)ccc3O[C@@H]2[C@H](CO)O1)NCCN1CCCCC1", "cytotoxicity call": "inactive"}
{"smiles": "C[C@@H]1CCCCO[C@H](CN(C)C(=O)Nc2ccc(C(F)(F)F)cc2)[C@@H](C)CN([C@H](C)CO)C(=O)c2cc(N(C)C)ccc2O1", "cytotoxicity call": "inactive"}
{"smiles": "C[C@@H]1CN([C@@H](C)CO)S(=O)(=O)c2ccc(C#CCN(C)C)cc2O[C@H]1CN(C)Cc1ccc2c(c1)OCO2", "cytotoxicity call": "inactive"}
{"smiles": "COc1ccc(S(=O)(=O)Nc2ccc3c(c2)C(=O)N([C@H](C)CO)C[C@H](C)[C@H](CN(C)S(=O)(=O)c2ccc(C)cc2)O3)cc1", "cytotoxicity call": "inactive"}
{"smiles": "C[C@@H]1CN([C@H](C)CO)C(=O)c2c(c3ccccc3n2C)-c2ccccc2CO[C@H]1CN(C)C(=O)CCC(F)(F)F", "cytotoxicity call": "inactive"}
{"smiles": "C[C@@H]1CN([C@@H](C)CO)C(=O)CCCn2nncc2CO[C@@H]1CN(C)Cc1cccc2c1OCCCO2", "cytotoxicity call": "inactive"}
{"smiles": "CCO[C@H]1CC(C)(C)NC(=S)N1", "cytotoxicity call": "inactive"}
{"smiles": "CCS(=O)(=O)NCC[C@@H]1CC[C@@H](NS(=O)(=O)c2ccccc2C)[C@H](CO)O1", "cytotoxicity call": "inactive"}
{"smiles": "C[C@H]1CN([C@@H](C)CO)C(=O)Cc2cc(NC(=O)CCCCCC(=O)Nc3ccccc3N)ccc2O[C@H]1CN(C)Cc1ccc(Cl)c(Cl)c1", "cytotoxicity call": "inactive"}
{"smiles": "NC(=O)CSCC(=O)Nc1ccccc1F", "cytotoxicity call": "inactive"}
{"smiles": "Cc1noc(C)c1S(=O)(=O)Nc1ccc2c(c1)C(=O)N([C@@H](C)CO)C[C@H](C)[C@@H](CN(C)C(=O)NC1CCCCC1)O2", "cytotoxicity call": "inactive"}
{"smiles": "CCO/C(O)=C1/C(=O)CN(C)C1=O", "cytotoxicity call": "inactive"}
{"smiles": "C[C@@H]1CN([C@H](C)CO)C(=O)c2cccc(NC(=O)Nc3ccc(C(F)(F)F)cc3)c2O[C@H]1CN(C)Cc1ccc(-c2ccccc2)cc1", "cytotoxicity call": "inactive"}
{"smiles": "CCS(=O)(=O)N1C[C@]2(CN(C2)S(=O)(=O)c2cn(cn2)C)c2c(n(c3cc(ccc23)OC)C)[C@H]1CO", "cytotoxicity call": "inactive"}
